Integrin act MD = qHTS for Activators of Integrin-Mediated Alleviation for Muscular Dystrophy; alpha7betagal myoblasts, beta-gal FDG fluorescence, 48 h; Potency, µM (highest dose often 38.3 µM), most hits filed as activators; hit rate 0.064% among 350,000; AID 624291, 2012; also: nearly all actives have a fitted effect of over 60% in size
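alpha7betagal+/- myoblasts (passage 13, 250/well) treated 48 h at 37C with compounds at 1:260 dilution of DMSO stock. Lysed, then beta-galactosidase activity read as FDG fluorescence (ex 480/em 540) after 30 min, with pre-read for autofluorescence.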
ATXN viability = Viability Counterscreen for Primary qHTS for Inhibitors of ATXN expression; S2 cells (HEK-293 line with an ATXN2-luciferase reporter) viability, CellTiter-Fluor protease fluorescence, 24 h; Potency, µM (doses to about 56.7 µM), actives largely listed as cytotoxic; hit rate 0.49% among 400,000; AID 651635, 2014; also: nearly all actives have a fitted effect of over 40% in size
ATXN2 expr inh = Primary qHTS for Inhibitors of ATXN expression | hit rate 0.72% among 360,000 | AID 1745845, 2022 | Potency, µM (doses to about 57 µM), hits mostly inhibitors | HEK-293 ATXN2-luciferase reporter, luminescence, 24 h; also: nearly all actives have a fitted effect of over 55% in size
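ATXN2-luciferase reporter cells (luciferase flanked by upstream and downstream ATXN2 gene portions) were treated 24 h at 37 °C with compounds at up to 57 uM. SteadyGlo luminescence gave expression; GF-AFC fluorescence gave viability.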
IL-1B inflam inh = qHTS for Inhibitors of Inflammasome Signaling: IL-1-beta AlphaLISA Primary Screen | THP-1 LPS/ATP IL-1B secretion, AlphaLISA, 16 h; stronger effect = lower value | activity change, % at 57.5 µM | hit rate 4.7% among 360,000 | AID 743279, 2014; in the data active = activity change below about -50%; inconclusive = mostly about -30% to -49%
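Secreted IL-1B measured by AlphaLISA bead assay after 16 h compound exposure of THP-1 cells; compounds (final up to 57.5 uM) added 1 h before LPS (250 ng/mL) and ATP (1.25 mM) stimulation; lower signal means less secretion.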
D3 ag = qHTS of D3 Dopamine Receptor Agonist: qHTS | AID 652048, 2013 | D3R DiscoveRx beta-arrestin cells, luminescence, 90 min | hit rate 0.58% among 410,000 | max activation, % | D(3) dopamine receptor (Homo sapiens), P35462; in the data active = max activation above about 30%
Target sequence (P35462 whole entry, looked up): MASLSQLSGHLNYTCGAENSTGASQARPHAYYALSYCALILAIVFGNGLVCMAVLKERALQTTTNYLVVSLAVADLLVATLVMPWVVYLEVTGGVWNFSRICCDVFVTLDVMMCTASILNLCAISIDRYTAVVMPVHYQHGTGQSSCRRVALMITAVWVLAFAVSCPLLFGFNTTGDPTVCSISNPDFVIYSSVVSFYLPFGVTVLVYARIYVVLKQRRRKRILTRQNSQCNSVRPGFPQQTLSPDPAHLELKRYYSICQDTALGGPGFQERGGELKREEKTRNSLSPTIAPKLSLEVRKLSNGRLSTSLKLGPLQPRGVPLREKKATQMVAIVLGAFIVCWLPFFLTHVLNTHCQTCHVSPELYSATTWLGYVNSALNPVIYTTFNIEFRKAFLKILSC
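Cells at 1500/well, incubated overnight, then treated with pinned compounds (dopamine as control) for 90 min at 37 degrees C. DiscoveRx reagent added for 30 - 60 minutes at room temperature; luminescence read.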
D3 antag = qHTS of D3 Dopamine Receptor Antagonist: qHTS | AID 652054, 2013 | D3R cells, DiscoveRx beta-arrestin luminescence, antagonist mode; stronger effect = lower value | hit rate 2.5% among 360,000 | max response, negative = inhibition, %; in the data active = max response below about -50%; inconclusive = no clear call, values can overlap the other calls
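Cells plated overnight at 1500 cells/well, then exposed to library compounds with dopamine controls for 90 minutes at 37 degrees C. DiscoveRx reagent added for 30–60 minutes at room temperature; luminescence read, quantitative HTS format.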
Hits are given with their value; – = inactive; ? = inconclusive; · = no result given; ! = a repeat was not active; [ ] = remark or other dose. The list is not random: actives were taken first. Their share in the collection is about 7%. Unless noted, calls follow the shape of the dose curve; as a rule, active = well fitted curve in the direction sought with a large enough effect; inconclusive = small, poorly fitted or top-dose-only effect, or another doubt; inactive = no such curve, though single readings can be large; an effect the other way counts as inactive or inconclusive.

SMILES	Integrin act MD	ATXN viability	ATXN2 expr inh	IL-1B inflam inh	D3 ag	D3 antag
O=C(CN1C(=O)c2ccccc2C1=O)NC1(C(=O)O)CCCC1	–	–	–	–	–	?
O=C(Nc1cn[nH]c1-c1nc2ccc(CN3CCOCC3)cc2[nH]1)NC1CC1	·	·	5.4µM	·	·	·
O=C(Nc1ccccc1)c1sc2cc(C(F)(F)F)cnc2c1-c1cccs1	–	–	–	–	–	–
O=C(Cc1ccccc1)Nc1ccc(NC(=O)c2ccc(Br)cc2)cc1	–	–	–	–	–	–
CCOC(=O)c1ccc(NS(=O)(=O)c2ccc(-c3cc(C)no3)cc2)cc1	·	·	·	·	–	·
CCN1C[C@@H]2[C@@H]3C(=O)N(Cc4ccccc4)C(=O)[C@@H]3[C@](CC)(C1=O)N2C(=O)c1ccc(C(C)(C)C)cc1	–	–	–	–	–	–
O=C(OCCN(C1=NS(=O)(=O)c2ccccc21)c1ccc(Cl)cc1)c1ccco1	–	–	–	–	–	–
COc1ccc(NC(=O)N(C)C[C@H]2Oc3c(NS(=O)(=O)c4cccs4)cccc3C(=O)N([C@@H](C)CO)C[C@@H]2C)cc1	–	–	–	–	–	–
O=C(Nc1cc(Sc2ccccn2)cc([N+](=O)[O-])c1)c1ccc([N+](=O)[O-])cc1	–	?	?	-76	–	–
O=C(Nc1cccnc1)c1cc(-c2ccc(Br)cc2)nc2ccccc12	–	–	–	-77	–	–
COC(=O)/C=C1\S/C(=N/NC(=O)c2ccccc2)NC1=O	–	–	–	–	–	-64.7
C=C1C(=O)[C@@]23[C@H](O)C[C@@H]4C(C)(C)CC[C@H](O)[C@@]4(C)[C@@H]2CC[C@@H]1[C@H]3O	–	7.94µM	?	?	–	-56.5
NS(=O)(=O)c1ccc(N=Nc2c(O)ccc3ccccc23)cc1	–	?	–	–	–	–
COc1cccc(-c2nc(-c3ccc(NC(=O)Cc4ccccc4OC)cc3)no2)c1	–	–	–	–	–	–
COc1ccc(N2CCN(CC(O)COc3ccccc3[N+](=O)[O-])CC2)cc1 (stereo not drawn)	–	–	–[11.3 µM]	–	–	-54
CC1COCC(C)N1C1=C(Cl)C(=O)c2ccccc2C1=O (stereo not drawn)	–	?	?	?	–	-58.3
CCn1ncc(/C=N/N=C2\CCC3C4CCc5cc(O)ccc5C4CCC23C)c1C (stereo not drawn)	–	?	–	–	34	–
COc1ccc(CNCCC(c2ccc(OC(C)C)cc2)c2ccccc2OC)cc1 (stereo not drawn)	–	?	25µM	-97	–	–
CCOC(=O)[C@]12CCC=C1N(Cc1ccc(Cl)cc1Cl)C(=O)[C@H](CC(=O)NCc1cccc(C(F)(F)F)c1)C2	·	?	–	–	–	–
Clc1ccc(-c2ccc(CN3CCCCC3)o2)cc1	–	–	·	–	–	-106
CC(NCC(O)COCc1ccc(Cl)cc1)c1ccccc1 (stereo not drawn)	–	?	?	-59	–	–
O=C1/C(=C/N(C(=O)c2ccco2)c2ccc(Br)cc2)Sc2ccccc21	–	?	–	–	–	–
Cc1nnc(NC(=O)CCS(=O)(=O)Cc2ccccc2)s1	–	–	–	–	–	–
COc1ccc(CONS(=O)(=O)c2ccc(NC(C)=O)cc2)cc1Cl	–	–	–	–	–	-106.0
O=C(N/N=C/c1cc(Br)cc(Cl)c1O)c1ccc2c(c1)OCO2	–	–	13µM	–	–	–
SMILES	Integrin act MD	ATXN viability	ATXN2 expr inh	IL-1B inflam inh	D3 ag	D3 antag
COc1cccc(C(C#N)N2CCCCC2)c1O (stereo not drawn)	–	–	–	–	–	-74
COc1ccc(N2C(=O)CC(Sc3nnnn3-c3ccc(F)cc3)C2=O)cc1 (stereo not drawn)	–	?	–	–	–	-60
CCS(=O)(=O)c1ncc(Cl)c(C(=O)Nc2ccc(C)cc2)n1	–	·	?	-99	–	-130
COc1ccccc1/C=C/C=N/N1CCN(Cc2cccc3ccccc23)CC1	–	–	–	–	–	–
CCCn1c(-c2cccc(F)c2)nc2c1c(=O)[nH]c(=O)n2Cc1ccccc1	–	–	–	–	–	–
CCCOc1ccc(C(CC(=O)O)NC(=O)Cc2ccccc2)cc1 (stereo not drawn)	–	–	–	–	–	–
O=C(NCC1CC1)c1cc2c(c(-c3cccc(-c4ccccc4F)c3)n1)[C@@H](CCO)N(C(=O)CC1CC1)C2	·	?	?	-59.5	–	–
O=C(CSc1n[nH]c(=O)n1C1CC1)Nc1cc(Cl)ccc1Oc1ccccc1	–	–	–	–	32	–
CCCOc1ccc(C(=O)Nc2ccc(Cl)cn2)cc1	–	?	–	?	–	–
COc1ccccc1CCNC(=O)C1CCC(=O)N(C2CC2)C1 (stereo not drawn)	–	–	·	–	–	–
Cc1cccc(-c2nc(CSCC(=O)N3CCN(c4ccccn4)CC3)c(C)o2)c1	–	–	–	-59.4	–	–
O=C(Nc1ccccc1)C(CCCCN1C(=O)c2ccccc2C1=O)N1C(=O)c2ccccc2C1=O (stereo not drawn)	–	–	–	–	–	–
COc1ccc(NC(=O)c2cc(-c3cc(Cl)ccc3OC)n[nH]2)cc1OC	·	–	?	-65	–	–
COC(=O)C1CCN(C(=O)C2CCC(=O)N(CCCc3ccccc3)C2)CC1 (stereo not drawn)	–	–	–	–	–	–
CC(=O)N1/C(=C/c2ccc(N(C)C)cc2)C(=O)c2ccccc21	–	?	–[11.3 µM]	-95	–	-51
CN1CCCN=C1/C=C/c1cccs1	–	–	–	–	–	-58
O=C(COC(=O)c1cc2ccccc2oc1=O)Nc1ccc(F)cc1F	4.5µM	–	–	–	–	–
CCCN1C[C@H](CSC)C[C@@H]2c3cccc4[nH]cc(c34)C[C@H]21	·	–	–	–	84	–
CC(C)c1ccc(C2c3[nH]c4ccccc4c3C[C@H]3C(=O)N(c4ccccc4C(=O)N4CCC(C(=O)O)CC4)C(=O)N23)cc1 (stereo partly drawn)	–	–	–	–	–	–
CCOC(=O)c1c(NC(=S)N2CCOCC2)sc(C)c1C	–	·	–	–	–	–
CCCn1c(-c2cc(OC)c(OC)c(OC)c2)nc2c1c(=O)[nH]c(=O)n2Cc1ccccc1	13µM	–	–	–	–	–
